# Mdm2-MdmX inh: inhibitors of human Mdm2/MdmX interaction | O15151+Q00987 | SaOS-2 split-luciferase Mdm2/MdmX complementation, luminescence | inhibition, % at 8 µM | 330,000 compounds, 3% hits;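 active means inhibition of at least 50% at 8 µM in the primary screen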
# Target sequence (O15151 whole entry, looked up): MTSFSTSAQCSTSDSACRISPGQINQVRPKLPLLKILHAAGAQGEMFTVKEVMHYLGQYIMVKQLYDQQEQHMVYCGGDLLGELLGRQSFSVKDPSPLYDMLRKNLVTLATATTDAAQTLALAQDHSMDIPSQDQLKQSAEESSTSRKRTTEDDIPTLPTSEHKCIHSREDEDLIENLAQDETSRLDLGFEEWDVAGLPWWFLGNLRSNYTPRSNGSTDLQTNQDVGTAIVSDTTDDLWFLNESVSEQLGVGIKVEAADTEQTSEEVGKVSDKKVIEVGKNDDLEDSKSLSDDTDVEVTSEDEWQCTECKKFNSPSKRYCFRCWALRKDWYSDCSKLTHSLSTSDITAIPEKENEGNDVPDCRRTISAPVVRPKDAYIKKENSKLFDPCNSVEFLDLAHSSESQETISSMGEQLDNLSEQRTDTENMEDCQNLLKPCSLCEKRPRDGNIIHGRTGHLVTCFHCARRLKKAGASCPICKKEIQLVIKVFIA
# Target sequence (Q00987 whole entry, looked up): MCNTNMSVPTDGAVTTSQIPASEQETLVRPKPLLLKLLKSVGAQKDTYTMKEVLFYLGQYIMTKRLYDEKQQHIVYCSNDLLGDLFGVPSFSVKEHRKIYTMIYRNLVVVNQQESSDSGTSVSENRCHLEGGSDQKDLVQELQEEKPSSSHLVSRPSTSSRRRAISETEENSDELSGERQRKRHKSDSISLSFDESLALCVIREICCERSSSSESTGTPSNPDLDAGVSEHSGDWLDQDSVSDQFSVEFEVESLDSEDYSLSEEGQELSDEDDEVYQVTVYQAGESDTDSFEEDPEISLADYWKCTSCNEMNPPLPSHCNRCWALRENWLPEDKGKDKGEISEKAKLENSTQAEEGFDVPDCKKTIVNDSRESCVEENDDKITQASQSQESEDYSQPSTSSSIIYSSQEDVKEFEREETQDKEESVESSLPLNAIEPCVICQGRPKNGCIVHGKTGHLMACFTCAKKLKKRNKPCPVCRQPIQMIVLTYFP
# Beta apoptosis: blocks beta cell apoptosis; protection from apoptosis, % (concentration not given with the values); 300,000 compounds, 0.8% hits; INS-1E cytokine-induced death, ATP luminescence, 48 h; percent of positive-control rescue, neutral wells zero; AID 435005;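 active means Every replicate reaches about 75%, or at least half do and their mean reaches it too, limit read from the data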;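 further: higher means more ATP so stronger rescue from cytokine killing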
# 697 NFkB inh: lowers PMA/ionomycin-induced NF-kB signal in 697 B cells | 697 B-cell NF-kB luciferase reporter, 16 h | 330,000 compounds, 0.33% hits | inhibition, % at 4 µM; in the data active means inhibition above about 35%
# Gli-Sufu block: antagonists of Gli-Sufu signaling. Sufu-KO-LIGHT fibroblasts, Gli luciferase reporter luminescence. inhibition, % at 5 µM. 340,000 compounds, 0.74% hits. AID 588413;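 active means inhibition above about 55%, limit read from the data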
# Jurkat NFkB inh: inhibitors of the PMA/ionomycin-induced NF-kB reporter in Jurkat cells. inhibition, % at 4 µM. AID 435003. PMA/ionomycin-induced NF-kB luciferase reporter, luminescence. 330,000 compounds, 0.53% hits; in the data active means inhibition above about 50%
# Mdm2 MdmX conf: confirmation of human Mdm2/MdmX interaction inhibitors; shares compounds with Mdm2-MdmX inh; Mdm2-MdmX binding, luminescent assay; inhibition, % at 8 µM; 10,000 compounds, 55% hits; in the data active means inhibition above about 40%
# FLuc counter: counter-screen for Mdm2/MdmX inhibitors: full-length luciferase; shares compounds with Mdm2-MdmX inh; inhibition, % at 8 µM; SaOS-2 full-length luciferase counterscreen, luminescence; 6,200 compounds, 77% hits;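 active means mean inhibition at 8 µM reaching about 37%, which flags the compound as non-specific, limit read from the data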;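 further: p53-null SaOS-2 cells with luciferase driven by a doxycycline-inducible promoter; compound on cells about two nights before reading with doxycycline added after day one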
# Numbers stand for hits; - = inactive; . = no result given. In the library only some 4% were active in any assay of this set; here they are far more common.
SMILES,Mdm2-MdmX inh,Beta apoptosis,697 NFkB inh,Gli-Sufu block,Jurkat NFkB inh,Mdm2 MdmX conf,FLuc counter
CCOc1ccc(N2C(=O)S/C(=C\c3cc(OC)c(OC)c(OC)c3)C2=O)cc1,53,-,-,-,-,-,.
CCOc1ccccc1OC(C)C(=O)Nc1ccc(S(=O)(=O)N2CCCC2)cc1 (centres undefined),-,-,-,-,-,.,.
Cc1cccc(OCC(=O)Nc2ccc(N3CCN(S(C)(=O)=O)CC3)cc2)c1C,96,-,-,-,-,-,.
CCc1nc2cc3sc(CC)nc3cc2s1,-,-,-,-,-,.,.
Cc1cc2c(cc1C)N(C(=O)CCl)CCN2C(=O)CCl,.,.,.,-,.,.,.
COC(=O)c1sc(-c2ccccc2)cc1NC(=O)c1ccc(OC)cc1,75,-,-,-,-,-,.
COc1ccc(CCn2c(=N)c(C(=O)NCC3CCCO3)cc3c(=O)n4cccc(C)c4nc32)cc1 (centres undefined),53,-,-,-,-,-,.
COc1ccccc1-c1cc2nc(C)c(CCC(=O)NCc3ccco3)c(C)n2n1,-,.,-,-,-,.,.
O=C(CN1CCOCC1)NNc1nc(-c2ccccc2)c2cc(Br)ccc2n1,-,-,-,-,-,.,.
CC(Sc1nncs1)C(=O)Nc1ccc2c(c1)OCO2 (centres undefined),-,-,-,-,-,.,.
CCC1(C(=O)NC(=Nc2ccccc2)Nc2ccccc2)CCOC1=O (centres undefined),.,.,.,-,.,.,.
C=CCNC(=S)N/N=C/c1ccc(-c2cc(Cl)ccc2Cl)o1,68.3,-,-,-,-,-,.
CCOc1ccc(N2C(=O)CC(Cc3ccccc3OC)C2=O)cc1 (centres undefined),-,-,-,-,-,.,.
CCOc1cccc(C(=O)Nc2ccc(NC(=O)c3cc4ccccc4o3)c(OC)c2)c1,-,-,-,-,-,.,.
CC1(C)CC(=O)c2sc(NC(=O)CCS(=O)(=O)c3ccccc3)nc2C1,71,-,-,-,-,-,.
Cc1ccc(S(=O)(=O)N2CCN(C(=O)CSC3CCCC3)CC2)c(C)c1,55,-,-,-,-,-,.
COc1ccc(C)c2sc(NC(=O)CCS(=O)(=O)c3ccccc3)nc12,77,-,-,-,-,69,45
CCC(NC(=O)Nc1nnc(C(F)(F)F)s1)(C(F)(F)F)C(F)(F)F,91.2,124.1,-,-,-,90.2,-
O=C(Nc1ccc(N2CCCC2)cc1)C(c1ccccc1)c1ccccc1,-,-,-,-,-,.,.
Oc1c(C(c2ccccc2Cl)N2CCCC2)ccc2cccnc12 (centres undefined),69,92,-,74,-,63,-
COc1ccc(OC)c(NC(=O)C2CCC(CNc3c(N4CCC(C)CC4)c(=O)c3=O)CC2)c1 (centres undefined),52,.,-,-,-,-,.
COc1ccc(C(=O)Cn2nc(CNc3ccc(Br)cc3)[n+]3c2CCCCC3)cc1,-,-,-,-,-,.,.
O=[N+]([O-])c1cc([N+](=O)[O-])c(Oc2cccnc2Br)cc1NN1CCCCC1,56,-,-,-,-,-,.
CN1CCN(CCC=C2c3ccccc3Sc3ccc(S(=O)(=O)N(C)C)cc32)CC1,50,-,-,-,-,-,.
COc1ccc(/C=N/n2cnc3c([nH]c4ccc(F)cc43)c2=O)cc1CSc1ccccn1,94.4,-,-,-,-,-,.
CC1=C(C(=O)OC2CCCCCCC2)C(c2cc3c(cc2Br)OCO3)CC(=O)N1 (centres undefined),78,-,-,-,-,-,.
COc1ccc2c(c1)[nH]c1c(=O)n(/N=C/C3C(C)C=C(C)CC3C)c(=O)[nH]c12 (centres undefined),69.3,-,-,-,-,-,.
O=C1c2cccc3c(N4CCCCC4)ccc(c23)C(=O)N1c1ccccn1,-,-,-,-,-,.,.
Cc1cccc2c1Sc1ccc(Cl)cc1CC2N1CCNCC1 (centres undefined),100,.,-,-,-,-,46
